The list is not random: actives were taken first. Their share in the collection is about 4.1%.
DAX1 inh-1 = DAX1 (NR0B1) inhibitors, primary screen, cell-based, HEK293, Gal4-DAX1, luciferase luminescence; AID 504766, 2011; HEK293 Gal4-DAX1 luciferase reporter; inhibition, % at 6.75 µM; Nuclear receptor subfamily 0 group B member 1 (Homo sapiens), P51843; 340,000 compounds, 0.99% hits;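 active means inhibition above the mean over all tested compounds plus 3 SD, cut at about 4.2% in these data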;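 further: inhibition shows as a rise in luminescence from relieved DAX1 repression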
Target sequence (P51843 207-470 limits assumed): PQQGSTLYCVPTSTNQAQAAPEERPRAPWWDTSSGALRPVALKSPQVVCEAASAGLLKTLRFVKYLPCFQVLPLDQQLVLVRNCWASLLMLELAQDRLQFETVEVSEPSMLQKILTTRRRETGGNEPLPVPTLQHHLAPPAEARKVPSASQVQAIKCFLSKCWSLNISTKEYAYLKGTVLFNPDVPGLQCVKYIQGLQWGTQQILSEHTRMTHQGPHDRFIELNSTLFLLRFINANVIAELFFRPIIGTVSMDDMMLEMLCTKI
hgDAF12 agonist = H. glycines DAF-12 receptor agonists, primary screen, cell-based, luminescence, HEK293, GAL4 fusion, UAS-luciferase; HEK293 GAL4-hgDAF12 UAS-luciferase reporter, agonist luminescence; normalized to butyrate control; activation, % at 6.8 µM; 370,000 compounds, 1.8% hits;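 active means activation above a cutoff set at the mean of all screened compounds plus 3 SD, cut at about 10% in these data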
hcDAF-12 act = H. contortus DAF-12 nuclear receptor activators, primary screen, cell-based, luminescence, HEK293, lit1-tk-luc reporter; 370,000 compounds, 1.4% hits; activation, % at 6.8 µM; AID 652067, 2013; HEK293 hcDAF-12 lit1-tk-luc reporter; 0% DMSO, 100% Δ7-dafachronic acid;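 active means activation above the mean of all tested compounds plus 3 SD, cut at about 5.5% in these data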
DAX1 inh-2 = DAX1 (NR0B1) inhibitors on StAR promoter, primary screen, cell-based, luminescence, SF-1 (NR5A1), full-length DAX-1; HEK293T StAR-luciferase reporter, SF-1/DAX-1 repression relief; inhibition, % at 6.8 µM; 370,000 compounds, 1.1% hits; AID 652010, 2013;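 active means inhibition above the mean over all tested compounds plus 3 SD, cut at about 3.6% in these data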;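 further: higher inhibition means more luminescence from relief of DAX-1 repression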
ssDAF-12 act = S. stercoralis DAF-12 nuclear receptor activators, primary screen, cell-based, luminescence, HEK293, GRIP1 co-expression, lit1-tk-luc; HEK293 ssDAF-12/GRIP1 lit1-tk-luc reporter; % of 3 µM dafachronic acid response; activation, % at 6.8 µM; 370,000 compounds, 1% hits;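 active means activation above the mean over all tested compounds plus 3 SD, cut at about 0.9% in these data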
A number is an active result; – = inactive; · = no result given.

SMILES	DAX1 inh-1	hgDAF12 agonist	hcDAF-12 act	DAX1 inh-2	ssDAF-12 act
NC(=O)c1ccc(N)nc1	–	–	–	–	–
Oc1ccc2ccccc2c1CN1CC=C(c2ccccc2)CC1	5.2	–	–	–	–
O=C(NC(CCC(O)CO)P(=O)(Oc1ccccc1)Oc1ccccc1)OCc1ccccc1 (centres undefined)	·	–	–	–	–
O=C1NC(=O)N(Cc2ccccc2)C(=O)/C1=C\C=C\c1ccco1	–	–	–	–	–
COc1cc(C2c3cc4c(c(O)c3CC3COC(=O)C32)OCO4)cc(OC)c1OC (centres undefined)	–	–	–	–	–
Cc1cc(N2CCNC[C@H]2C)ccc1N1CC[C@H](O)C1	·	–	–	–	–
OCC#CC[N+]1(CC#Cc2ccccc2)CCOCC1	4.3	–	–	–	–
N[C@@H]1C[C@H]1c1ccccc1	–	–	–	–	–
O=C(NCCN1CCC2(CC1)C(=O)NCN2c1ccccc1)c1ccc2ccccc2c1	·	–	–	–	–
COc1ccc(-n2c(=O)[nH]c3ccccc3c2=O)c(OC)c1	–	–	–	–	–
CN1CCCCC1c1ccc(-c2cccnc2)nc1 (centres undefined)	7.3	–	–	–	–
N#Cc1ccc2nc(-c3ccc(CN4CCC(n5nnc6ccccc65)CC4)cc3)c(-c3ccccc3)nc2c1	·	–	–	–	–
Brc1ccc2c(c1)-n1nncc1CNC2	·	–	–	–	–
CN1C(=O)C(=Cc2ccccc2OCc2ccc(Cl)cc2)C(=O)N(C)C1=O	–	–	–	–	–
Cc1c(C(c2ccccc2Cl)c2c(O)c3ccccc3oc2=O)c(=O)n(-c2ccccc2)n1C (centres undefined)	4.3	–	–	–	–
CCCCN1CCN(C(=O)COc2cc(=O)n(C)c3ccccc23)CC1	·	–	–	–	–
O=C1NC(=O)C(=Cc2cc(Cl)ccc2OCc2ccc(C(=O)O)cc2)C(=O)N1	5.5	–	–	–	–
Cc1c(N=Nc2c(O)n(-c3ccc(Br)cc3)c(=O)[nH]c2=O)c(=O)n(-c2ccccc2)n1C	–	–	–	–	–
O=Cc1cn(Cc2c(F)cccc2Cl)nc1-c1ccccc1	–	–	–	–	–
O=C(CF)NC(NC(=S)Nc1ccccc1O)C(Cl)(Cl)Cl (centres undefined)	4.9	–	–	–	–
O=C1CN(C(=O)COC(=O)Cc2ccccc2)c2ccccc2N1	4.4	–	–	–	–
CN1CCN(c2c(N)c(=O)oc3ccccc23)CC1	–	–	–	–	–
O=C1NC(=O)C(=Cc2cccc(OCCOc3ccccc3)c2)C(=O)N1	–	11	–	–	–
O=c1[nH]c(=O)n(Cc2ccccc2)c(O)c1/C=C1\C=Nc2ccccc21	–	–	–	–	–
O=C(N/N=C/c1c(O)n(CCC2=CCCCC2)c(=S)[nH]c1=O)c1ccccc1	–	11	–	–	–
SMILES	DAX1 inh-1	hgDAF12 agonist	hcDAF-12 act	DAX1 inh-2	ssDAF-12 act
CN1C(=O)NC(=O)/C(=C\C=C\c2ccccc2[N+](=O)[O-])C1=O	·	–	–	–	1.4
Cc1nn(Cc2ccccc2)c(C)c1C=C1C(=O)NC(=S)NC1=O	–	–	6.1	–	–
CCOC(=O)[C@]12Cc3ccccc3[C@H]1N(C(C)C)C(=O)c1ccccc12	·	–	–	4.5	–
CC(C)(C)NC(=O)C1CN=C(c2ccccc2)c2cc(Cl)ccc2N1C(=O)C1CCC1 (centres undefined)	·	–	–	–	–
COc1cc(/C=C/[N+](=O)[O-])ccc1OC(=O)c1cccnc1	–	–	–	–	1.3
O=C1c2ccccc2-c2cccc3cccc1c23	–	–	–	–	–
CCc1c(C)nc(N)nc1N1N=C1SCC(=O)OC	–	–	–	–	–
S=P1(Oc2ccccc2)Nc2ccccc2N1	–	12	–	–	–
COP(=O)(OC)C(C)NC(=O)OCc1ccccc1 (centres undefined)	·	–	–	·	–
CCN1C(=O)/C(=C/c2ccc3c(c2)CCN3CCCCl)C(=O)NC1=S	–	–	–	–	1.7
C[C@H]1CC[C@@H]2[C@@H](C)[C@H]3[C@H](C[C@H]4[C@@H]5CC=C6C[C@@H](O[C@@H]7O[C@H](CO)[C@H](O)[C@H](O[C@@H]8O[C@H](CO)[C@@H](O)[C@H](O)[C@H]8O)[C@H]7O[C@@H]7O[C@@H](C)[C@H](O)[C@@H](O)[C@H]7O)CC[C@]6(C)[C@H]5CC[C@]34C)N2C1	4.3	–	–	–	–
CC(C)CCP(=O)(O)O	·	–	–	–	–
CCOC(=O)CC[C@@H]1CC[C@]2(CCCN(Cc3cccnc3)C2)O1	·	–	–	–	–
O=C(NCCN1CCC2(CC1)C(=O)NCN2c1ccccc1)c1ccc(Cl)cc1	·	–	–	–	–
N#CC[N+]1(CCCNP2(=O)C=C(c3ccccc3)OC(c3ccccc3)=C2)CCOCC1	6.2	–	–	–	–
Cc1ccsc1C(=O)C1CCCN(Cc2cnn(C)c2)C1 (centres undefined)	–	–	–	–	–
O=C(N/N=C/c1c(O)n(Cc2ccc(F)cc2)c(=O)[nH]c1=O)c1ccccc1	6.6	11	–	–	–
Cn1cc(C=C2C(=O)NC(=O)NC2=O)c2ccccc21	–	–	–	–	–
C[N+]1=C(N)NC2=C3CCCCC3ONC2C1 (centres undefined)	·	–	–	·	–
CC(C)C(C(=O)NC(C)(C)C)N1C(=O)CN=C(c2ccccc2)c2ccccc21 (centres undefined)	·	–	–	–	–
O=C(CN1CC(c2ccccc2)CC1=O)Nc1ccc(F)cc1 (centres undefined)	5.2	–	–	–	–
Cc1cc(OCC(=O)NC(Cc2ccc(Cl)cc2)C(=O)O)c2c3c(c(=O)oc2c1)CCC3 (centres undefined)	5.8	–	–	–	–
O=C(c1ccccc1)N1Cc2cc(Br)ccc2-n2nncc2C1	·	–	–	–	–
Nc1ccccc1C(=O)OCc1ccc([N+](=O)[O-])cc1	–	11	–	–	–
COc1ccc(N2C(=O)NC(=O)/C(=C/c3cccc(OC(=O)c4cccs4)c3)C2=O)cc1Cl	·	–	5.8	–	–
O=C(O)Cn1cc(/C=C2\C(=O)NC(=O)N(c3ccc(Cl)cc3)C2=O)c2ccccc21	–	–	–	–	1.2
CSc1ncc(/C=C2/C(=O)NC(=O)N(c3ccc(C(C)C)cc3)C2=O)cn1	–	–	6.4	–	–
CC(C)Sc1nnc([C@@H](N)Cc2c[nH]c3ccccc23)o1	–	–	–	–	–
COCCOC(=O)C1=C(N)OC(C)=C(C(=O)OC)C12C(=O)Nc1ccccc12 (centres undefined)	–	–	6.2	–	–
